# Data as given in PubChem BioAssay (EPA / NIEHS).
# Records with an inconclusive call do not appear. Calls of active or inactive are those of the source. The calls were made as follows: active = hit-call score of the fitted dose curve at least 0.9, where 1 is the maximum; inconclusive = response in the unintended direction; inactive = score below 0.9.
# Target: Oxysterols receptor LXR-beta (Homo sapiens) (UniProt P55055)
# Test: ATG_LXRb_TRANS: Attagene TRANS-FACTORIAL HepG2 Assay for human Liver X Receptor beta (LXRb) (AID 2282981)
# Conditions: HepG2 Attagene TRANS GAL4-LXRb reporter, mRNA
# Experimental: ATG_TRANS is a cell-based, multiplexed-readout assay that uses HepG2, a human liver cell line, with measurements taken at 24 hours after chemical dosing in a 24-well plate.ATG_LXRb_TRANS is one of 30 assay component(s) measured or calculated from the ATG_TRANS assay. It is designed to make measurements of mRNA induction, a form of inducible reporter, as detected with fluorescence intensity signals by Reverse transcription polymerase chain reaction (RT-PCR) and Capillary electrophoresis technology.Data from the assay component ATG_LXRb_TRANS was analyzed into 1 assay endpoint. This assay endpoint, ATG_LXRb_TRANS, was analyzed in the positive analysis fitting direction relative to DMSO as the negative control and baseline of activity. Using a type of inducible reporter, measures of mRNA for gain-of-signal activity can be used to understand the reporter gene at the transcription factor-level as they relate to the gene NR1H2. Furthermore, this assay endpoint can be referred to as a primary readout, because this assay has produced multiple assay endpoints where this one serves a reporter gene function. To generalize the intended target to other relatable targets, this assay endpoint is annotated to the nuclear receptor intended target family, where the subfamily is non-steroidal.
# Human liver HepG2 cells are transiently transfected with multiple reporter transcription units (MRTUs) in 6-well plates using FuGene 6 reagent (Roche; 3 ml FuGene/1 mg DNA). The MRTU constructs are regulated by a cis-regulating element (promoter). […] A major difference between the CIS and TRANS system is that in CIS activities of endogenous TFs are measured, whereas the TRANS assay evaluates changes in activities of exogenous, chimeric NR-Gal4 proteins. […] At the end of 24 hour incubation, total RNA was isolated using TriZol reagent (Invitrogen). The isolated RNA is then reverse-transcribed using oligo(dT) primer and Mo-MLV reverse transcriptase (Invitrogen) with DNAse I (Ambion) treatment for 30 min. The one-tenth of the produced cDNA was amplified by PCR using Taq DNA polymerase (Invitrogen) and two reporter sequence-specific primers. The PCR products were fluorescently labeled by primer extension with 6-arboxyfluorescein (6-FAM) 5'-labeled reporter sequence-specific primer (2 min at 95 C, 20 s at 68 C and 10 min at 72 C) and these products were digested with 5U of HpaI (New England Biolabs) for 2h at 37 C. The fragments were purified using Qiaquick PCR columns (Qiagen), analyzed on an ABI 3130xL genetic analyzer (Applied Biosystems) with peak positions identified by using a set of X-rhodamine (ROX)-labeled MapMarker1000 molecular weight standards (BioVentures). The raw capillary electrophoresis data was processed using Attagraph software (Attagene).
# Chain of Oxysterols receptor LXR-beta (Homo sapiens) (P55055 whole entry, looked up): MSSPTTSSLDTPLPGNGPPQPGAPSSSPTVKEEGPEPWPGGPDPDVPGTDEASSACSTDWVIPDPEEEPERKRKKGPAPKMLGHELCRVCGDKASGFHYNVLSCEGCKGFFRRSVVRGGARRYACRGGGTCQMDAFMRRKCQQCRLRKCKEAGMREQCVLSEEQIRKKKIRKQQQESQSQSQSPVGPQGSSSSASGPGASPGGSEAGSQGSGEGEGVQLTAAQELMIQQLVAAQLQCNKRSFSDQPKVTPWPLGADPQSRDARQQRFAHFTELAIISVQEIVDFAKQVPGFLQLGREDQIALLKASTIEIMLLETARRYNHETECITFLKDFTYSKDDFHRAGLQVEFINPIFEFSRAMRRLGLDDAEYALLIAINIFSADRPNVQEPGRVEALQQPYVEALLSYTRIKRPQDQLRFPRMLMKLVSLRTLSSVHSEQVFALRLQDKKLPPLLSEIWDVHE
SMILES,outcome,AC50
CC(=O)NC1(c2cccc(F)c2)CCN(CC[C@@]2(c3ccc(Cl)c(Cl)c3)CN(c3ccccc3)C(=O)CO2)CC1,inactive,–
CCCCC(CC)COC(=O)CCCCC(=O)OCc1ccccc1 (stereo not given),inactive,–
CCCCCCCCC(=O)O,inactive,–
O=C(OCCOCCOC(=O)c1ccccc1)c1ccccc1,inactive,–
COCC(C)O (stereo not given),inactive,–
CC[C@H](c1ccc(O)cc1)[C@@H](CC)c1ccc(O)cc1,inactive,–
CCC(=C(c1ccc(O)cc1)c1ccc(OCCN(C)C)cc1)c1ccccc1,inactive,–
CCN(CC)CCNc1ccc(CNC=O)c2sc3ccc(OC)cc3c(=O)c12,–,1.57 µM (active)
C[C@@H]1C[C@H]2[C@@H]3CCC4=CC(=O)C=C[C@]4(C)[C@@]3(F)[C@@H](O)C[C@]2(C)[C@@]1(O)C(=O)COP(=O)(O)O,inactive,–
CCCCC[C@H](O)CC(=O)CCc1ccc(O)c(OC)c1,inactive,–
O=C1OC2(c3ccccc31)c1cc(Br)c(O)c(Br)c1Oc1c2cc(Br)c(O)c1Br,inactive,–
CC(C)(C)c1cccc(C(C)(C)C)c1O,inactive,–
OCCC(F)(F)C(F)(F)C(F)(F)C(F)(F)C(F)(F)C(F)(F)F,inactive,–
CC(C)(C)c1ccc(O)c(C(C)(C)C)c1,–,5.32 µM (active)
NC(=O)N1C(=O)C(C(=O)c2cc(Cl)cs2)c2cc(F)c(Cl)cc21 (stereo not given),inactive,–
Oc1cc2ccccc2c2ccccc12,inactive,–
COc1cc(CCC(=O)CC(=O)CCc2ccc(O)c(OC)c2)ccc1O,inactive,–
CCCCCCCCCCCCN1CCCC1=O,inactive,–
O=c1c(-c2ccc(O)cc2)coc2cc(O)ccc12,inactive,–

SMILES,outcome,AC50
CN1CCC[C@H]1c1cccnc1,inactive,–
CC(C)(C)c1cc(C(C)(C)C)c(O)c(C(C)(C)C)c1,inactive,–
CC1=C(/C=C/C(C)=C/C=C/C(C)=C/C(=O)O)C(C)(C)CCC1,inactive,–
CCc1ccc(CCOc2ccc(CC3SC(=O)NC3=O)cc2)nc1 (stereo not given),inactive,–
FC(F)(I)C(F)(F)C(F)(F)C(F)(F)C(F)(F)C(F)(F)I,inactive,–
CCCCCCCCCCCCc1ccccc1S(=O)(=O)O,inactive,–
CCCOC(=O)c1ccc(O)cc1,inactive,–
Oc1cccc(O)c1,–,0.00623 µM (active)
OCCC(F)(F)C(F)(F)C(F)(F)C(F)(F)C(F)(F)C(F)(F)C(F)(F)C(F)(F)F,inactive,–
CCCCCCCCCCCCCCCS(=O)(=O)Oc1ccccc1,inactive,–
CCCCCCC(=O)O,inactive,–
c1ccc2c(c1)ccc1ccccc12,inactive,–
Nc1cccc2c(N)cccc12,inactive,–
CCCOc1sc(C(=O)N2CCC(c3cc(CN)ccc3F)CC2)c(C)c1Br,–,1.46 µM (active)
Cc1cc(CCN2CCN(c3nsc4ccccc34)CC2)cc2c1NC(=O)CC2(C)C,inactive,–
O=C(O)Cc1cc(I)c(Oc2cc(I)c(O)c(I)c2)c(I)c1,inactive,–
CCCCCCCC(=O)O,inactive,–
C=C(C)C(=O)OCCC(F)(F)C(F)(F)C(F)(F)C(F)(F)C(F)(F)C(F)(F)F,inactive,–
